High-throughput results deposited in PubChem by National Center for Advancing Translational Sciences (NCATS).
This is a sample that favours compounds with a hit; in the whole collection about 21% have one here.
Pf growth 96h: Primary qHTS for delayed death inhibitors of the malarial parasite plastid, 96 hour incubation | 320,000 compounds, 6.9% hits | Potency, µM (top dose mostly 28.7 µM), usual class: inhibitors | AID 504834, 2011 | P. falciparum luciferase reporter growth, 96 h
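Infected RBCs, 2% Hct / 0.05% parasitemia final; luciferase-reporter P. falciparum; cpd 96 h, 37 C, 5% CO2; luciferase detection reagent; luminescence.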
Cycloheximide cs: Cycloheximide Counterscreen for Small Molecule Inhibitors of Shiga Toxin; cell reporter, cycloheximide protein synthesis inhibition counterscreen; max response, %; 300,000 compounds, 12% hits; in the data active = max response mostly above about 13%, no sharp cut-off; inactive = mostly below about 14%; also: read at 38.3 µM for the half of the compounds with a filed dose
Pf growth 48h: Primary qHTS for delayed death inhibitors of the malarial parasite plastid, 48 hour incubation | P. falciparum luciferase growth in erythrocytes, 48 h | Potency, µM (titrated, usually from 28.7 µM), usual class: inhibitors | 310,000 compounds, 5.9% hits | AID 504832, 2011
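Read-out is firefly luciferase luminescence from an integrated reporter in P. falciparum, so falling signal marks reduced parasite growth. Infected erythrocytes were at 2% hematocrit and 0.1% parasitemia (final) in Albumax-supplemented RPMI 1640.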
HCV inhibitor: qHTS Assay for Inhibitors of Hepatitis C Virus (HCV); Huh7.5.1 HCVcc-Cre infection, luciferase reporter, 44 h; Potency, µM (doses to about 41.8 µM), actives largely listed as inhibitors; 340,000 compounds, 3.4% hits; AID 651820, 2012
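Cells seeded at 1,000/well and cultured 4 h, then compounds added followed by HCVcc-Cre virus (~0.5 moi). After 44 h further culture, luciferase substrate was added, plates held 15 min at room temperature, and luminescence read for 15 sec.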
HCMV inh: qHTS Assay for inhibitors of the human cytomegalovirus (HCMV); 410,000 compounds, 4.5% hits; HFF cells, HCMV-luciferase reporter, 72 h; active compounds read low; AID 1259415, 2018; activity change, negative = inhibition, % at 57.5 µM; in the data active = activity change below about -60%; inconclusive = no clear call, values can overlap the other calls; inactive = above about -39%
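Steps: HFFs plated, 16 h 37C; compounds added; HCMV-luciferase added to MOI 1 PFU/cell; 72 h 37C; OneGlo reagent, 5 min room temperature; luminescence read, normalized to controls.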
Shiga inhibitor: A qHTS for Small Molecule Inhibitors of Shiga Toxin. Vero cells, Shiga toxin protein synthesis inhibition reporter. inhibition, % at 38.7 µM. 290,000 compounds, 9.2% hits. AID 2315, 2010; in the data active = inhibition mostly above about 28%, no sharp cut-off; inactive = mostly below about 43%
Large screens that a line does not name were inactive. Unless noted, calls follow the shape of the dose curve; as a rule, active = well fitted inhibition curve with a large enough effect; inconclusive = small, poorly fitted or top-dose-only effect, or another doubt; inactive = no such curve, though single readings can be large or run the other way.

CC1(CCBr)C(=O)N(c2ccccc2)c2ccccc21 (stereo not drawn)	Pf growth 96h 13µM (no result: Shiga inhibitor)
COc1cc2ccccc2c2c1CCCC2=O	HCV inhibitor 12.6µM (no result: Pf growth 48h)
C=CCn1c(COc2ccc(Cl)cc2)nnc1SCc1ccc(C#N)cc1	Pf growth 48h inconclusive, HCV inhibitor inconclusive
O=C(NCC(=O)N1CCN(Cc2ccccc2)CC1)c1ccc(Cl)cc1	Cycloheximide cs 18, HCV inhibitor inconclusive, HCMV inh -62
Cc1cccc(C)c1NC(=O)c1sccc1SCc1cccc(C(F)(F)F)c1	Pf growth 96h inconclusive, Pf growth 48h inconclusive
CCOc1ccc2c(c1)c(C(C)=O)c(C)n2-c1ccccc1	HCV inhibitor 11µM, HCMV inh inconclusive (no result: Pf growth 96h)
O=C(c1ccc(F)cc1)c1cc2ccc(O)cc2oc1=O	none
O=C(Nc1cccnc1Cl)c1cccc(F)c1	none (no result: HCV inhibitor)
CCC(C(=O)NC1CC1)n1nc(C)c2c(C)n(-c3ccc(C)cc3)nc2c1=O (stereo not drawn)	Pf growth 96h inconclusive, HCV inhibitor inconclusive, HCMV inh inconclusive
CC(=O)C1=C(C)NC(SCC(=O)c2ccc(F)cc2)=C(C#N)C1CC(C)C (stereo not drawn)	Pf growth 96h 8.3µM, Cycloheximide cs 63, Pf growth 48h inconclusive, HCV inhibitor inconclusive, Shiga inhibitor 88
COc1ccc(Cl)cc1NS(=O)(=O)c1c(C)nc2scc(C)n2c1=O	none (no result: Pf growth 96h, Cycloheximide cs, Pf growth 48h, HCV inhibitor, Shiga inhibitor)
O=C(NCc1ccc(Cl)cc1)O[C@H]1CC[C@@]23CCCN2C(=O)CCC[C@H]3[C@H]1Cc1ccccc1	none (no result: Pf growth 96h, Cycloheximide cs, Pf growth 48h, HCV inhibitor, Shiga inhibitor)
Brc1cc(Br)c2nc(-c3ccc(N4CCOCC4)cc3)ccc2c1	Cycloheximide cs 38, HCV inhibitor inconclusive, Shiga inhibitor 55 (no result: HCMV inh)
CC(C)CCNC(=O)C1CCN(c2nc3ccc(Cl)cc3[nH]2)CC1	none (no result: Pf growth 96h, Cycloheximide cs, Pf growth 48h, HCV inhibitor, Shiga inhibitor)
Cc1ccc(C)c(NC(=O)C(NS(=O)(=O)c2ccc3c(c2)CCC(=O)N3)c2ccccc2)c1 (stereo not drawn)	none (no result: Pf growth 96h, Cycloheximide cs, Pf growth 48h, HCV inhibitor, Shiga inhibitor)
Cc1ccc(-c2nnn3c2nc(NCc2ccc4c(c2)OCO4)c2ccccc23)cc1	none (no result: Pf growth 96h, Cycloheximide cs, Pf growth 48h, HCV inhibitor, Shiga inhibitor)
COc1ccc2sc(-c3ccccc3OC)c(-c3ccc(SC)cc3)c2c1	none (no result: Pf growth 96h, Cycloheximide cs, Pf growth 48h, HCV inhibitor, Shiga inhibitor)
O=C1/C(=C/c2ccc(O)cc2)SC(=S)N1CC1CCCO1 (stereo not drawn)	Pf growth 96h inconclusive, Cycloheximide cs 36, HCMV inh inconclusive, Shiga inhibitor 40
Cc1ccccc1/C=C/c1cc[n+](C)cc1	Pf growth 96h inconclusive, Pf growth 48h 5.2µM, HCV inhibitor inconclusive, HCMV inh inconclusive
CCN1CCc2c(sc(NC(=O)Cc3ccccc3)c2C(N)=O)C1	Pf growth 96h inconclusive, HCMV inh inconclusive
Cc1ccc(NC(=O)N2CC3CCCN3c3ccccc32)cc1C (stereo not drawn)	none (no result: Pf growth 96h, Cycloheximide cs, Pf growth 48h, HCV inhibitor, Shiga inhibitor)
Cn1c(=N)n(CC(=O)c2ccc(F)cc2)c2ccccc21	Cycloheximide cs 37, HCV inhibitor inconclusive, HCMV inh inconclusive, Shiga inhibitor 68 (no result: Pf growth 48h)
COc1cc(/C=C(/C(=O)c2cccs2)c2nc3ccccc3[nH]2)ccc1O	Pf growth 96h 1.2µM, Cycloheximide cs 66, Pf growth 48h 2.1µM, HCV inhibitor inconclusive, HCMV inh -99, Shiga inhibitor 111
COc1ccc(CC(=O)c2ccc(OC)c(OC)c2)cc1	Cycloheximide cs 23.2, HCV inhibitor inconclusive
O=C(Cn1cc(SCc2ccc(C(F)(F)F)cc2)c2ccccc21)N1CCCCC1	none (no result: Pf growth 96h, Cycloheximide cs, Pf growth 48h, HCV inhibitor, Shiga inhibitor)
CCS(=O)(=O)Nc1cccc(C2=NN(S(=O)(=O)CC)C(c3cccs3)C2)c1 (stereo not drawn)	Pf growth 96h 13.1µM, Pf growth 48h inconclusive
CCOc1ccc(-c2nc(-c3ccncc3)no2)cc1OCC	Cycloheximide cs 16.8, Shiga inhibitor 40.3 (no result: Pf growth 96h)
COc1cc(NC(=O)CSc2nc(C)c(C)c(C)n2)cc(OC)c1	none
Cc1ccc(S(=O)(=O)N2CCC(C(=O)Nc3ccc(C(C)C)cc3)CC2)cc1	Pf growth 96h inconclusive, Pf growth 48h inconclusive, HCV inhibitor 11µM (no result: Cycloheximide cs, Shiga inhibitor)
CCCS(=O)(=O)NCCc1csc(-c2ccc(OC)c(OC)c2)n1	HCV inhibitor inconclusive
CCN(CC)CCn1c2ccccc2c2nc3ccccc3nc21	Cycloheximide cs 44, HCV inhibitor inconclusive, HCMV inh -102, Shiga inhibitor 53
Cc1nc(NC(=O)CN2CCN(c3ccccc3F)CC2)sc1C(=O)N(C)C	Pf growth 48h inconclusive
O=C(NCCc1ccccc1)C(=O)NCC(c1cccs1)S(=O)(=O)c1cccs1 (stereo not drawn)	none (no result: Pf growth 96h, Cycloheximide cs, Pf growth 48h, HCV inhibitor, Shiga inhibitor)
COc1ccccc1CC(NC(C)=O)C(=O)NC1CCN(C(=O)Nc2cccc(F)c2)CC1 (stereo not drawn)	Pf growth 96h 1.3µM
CCc1ccc(/C=C(\C)C(=O)c2c(C)cc(C)[nH]c2=O)cc1	none
Cc1ccc(C)c(N2CCN(c3ncccc3[N+](=O)[O-])CC2)c1	Pf growth 96h inconclusive, Pf growth 48h inconclusive, HCV inhibitor 11µM
CCN(Cc1nc2cc(Cl)ccc2c(=O)[nH]1)C(=O)c1cc(C2CC2)nn1-c1ccccc1	Pf growth 96h inconclusive, Pf growth 48h inconclusive (no result: Cycloheximide cs, Shiga inhibitor)
CCc1nc2ccc(C(=O)N3CCN(C(=O)c4ccco4)CC3)cn2c1N(CC)CCOC	none (no result: Pf growth 96h, Cycloheximide cs, Pf growth 48h, HCV inhibitor, Shiga inhibitor)
O=C(CSc1ncn(-c2ccccc2)n1)NCc1ccccc1	none (no result: Pf growth 96h)
